# Measured values: the supplement of paper PMC5499739
# Over roughly 16,000 sequences, “Z-score” has its median near -0.37; the highest 2% begin near 3.1. This excerpt belongs to a sample that is enriched for the highest values.
# Test system: RBM10 RRM1-ZnF-RRM2 (GST-tagged construct)
# Assay: RNAcompete 7-mer binding Z-score; higher = stronger binding preference
# Procedure: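 RNAcompete: 20 pmol GST-tagged RBM10 RNA-binding constructs were incubated with a designed RNA pool of about 241,000 sequences up to 41 nt (1.5 nmol) on glutathione beads for 30 min at 4 °C and washed. Bound RNAs were identified by microarray hybridisation. Each RNA 7-mer is scored by a one-sided Z-score of its enrichment, computed over probes that contain the 7-mer within longer pool sequences.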
row,Sequence,RNAcompete 7-mer binding Z-score
1,UGGGUGC,2.74
2,AGGGUGG,3.88
3,GAACAGG,3.18
4,CUAAGGG,1.35
5,AAAGGGC,2.89
6,GGGAGGA,3.24
7,CGAACGG,1.41
8,GAGGAUA,2
9,UGGAUAG,2.3
10,UAGGGAU,2.48
11,CGAAUGG,1.4
12,ACGCUUU,-0.865
13,AAGAUUU,-0.588
14,GCAGGGC,1.51
15,CUCGCGU,-0.635
16,GGCAUGC,0.228
17,GGGUGAU,3.16
18,CGGGUAU,1.39
19,CGUAAAG,-0.0743
20,CGGAAUG,1.33
21,AUGUGGC,0.84
22,UGUGGAG,2.47
23,UUAAGGA,0.982
24,ACCGUAG,-0.147

row,Sequence,RNAcompete 7-mer binding Z-score
1,GAUAUGG,3.32
2,UUCCCUG,-0.737
3,UAUGAGG,1.54
4,UAGAUGG,2.16
5,ACAAUCU,-0.795
6,AAGCUCA,-0.635
7,CGAUAAU,-0.256
8,UGGGAGU,1.95
9,UGGGAGA,2.56
10,CCGGAGG,0.876
11,GCUUCCG,-0.799
12,GGGCCCA,-0.151
13,ACAAUCG,-0.173
14,UGGAUGG,3.42
15,AUGGAAG,3.16
16,AAGGUGU,2.26
17,AUUGUGA,0.108
18,GCGAGGG,3.86
19,GCGGGAU,2.38
20,CAGGGGG,2.58
21,AAAUGGA,3.34
22,CAUAACU,-0.592
23,CAGCGGG,2.5
24,GUGUUCA,-0.442

row,Sequence,RNAcompete 7-mer binding Z-score
1,GGACAGU,1.01
2,AAGGAUA,2.92
3,GAGGGUA,4.4
4,AAGGAAC,2.66
5,AGAAUGA,0.275
6,AGAGACC,-0.774
7,GGAUGGC,2.46
8,AUAAGGG,3.85
9,CUAGGGU,2
10,AAGGGAA,4.17
11,AGAGGGU,2.21
12,GUCUCUC,-0.719
13,AGGGGGG,2.05
14,GUUAGGU,1.89
15,UAAGCAU,-0.555
16,CGCAAGG,0.341
17,GUUUUGU,0.024
18,GGAGGGC,3.27
19,GCCAAAC,-0.573
20,UGGAUAA,1.07
21,UCGGCCG,-0.795
22,CAUGCAA,-0.289
23,UAGUGAC,0.21
24,GGACAGA,1.44

row,Sequence,RNAcompete 7-mer binding Z-score
1,GGCUUGU,-0.318
2,UGGGUGG,4
3,GGGUAUC,2.16
4,AUGGUGG,3.33
5,GUCUAAC,-0.486
6,GCGGGGA,3.23
7,UAAUACA,-0.391
8,AGGAAGA,1.64
9,GUUCACG,-0.355
10,GUAGGGG,4.66
11,ACAGGGU,3.11
12,CGGAGCA,1.02
13,AUGGGUC,2.15
14,AGUAUAU,-0.351
15,UUGGGAU,1.9
16,UGCCACC,-0.759
17,CAGGGGA,2.8
18,GGAAUGG,4.19
19,AGGGAUU,2.37
20,GGAGAGG,3.28
21,AUUACAC,-0.537
22,AGUCGCG,-0.0634
23,UCCCCAA,-0.639
24,CUCGUUC,-0.61

row,Sequence,RNAcompete 7-mer binding Z-score
1,GAGAUGG,4
2,ACACCCU,-0.941
3,UCUUGCG,-0.664
4,GAAGGAU,3.32
5,UUCGGCU,-0.61
6,UGGGAAU,2.42
7,AGCAGGA,2.45
8,GAUAAGG,3.81
9,CUGGGUG,1.82
10,UAUCAAU,-0.46
11,AGUAAGU,0.188
12,UGCGUGA,0.381
13,GUCAGAG,0.406
14,GCUUGUG,-0.479
15,AGGAAGG,4.46
16,GAACGGU,1.56
17,CCAGGGA,1.51
18,CGCCUGG,-0.482
19,AAGGAAU,2.34
20,CGAUUUA,-0.704
21,AUUUUCU,-0.803
22,CGGUGAG,1.64
23,UCAAUGG,1.28
24,GAGAGGG,2.75

row,Sequence,RNAcompete 7-mer binding Z-score
1,CAAGGAU,1.42
2,UAGGAGC,1.74
3,GGACAGG,3.23
4,AGGUGGG,3.44
5,UUUGGAU,-0.125
6,GAGGGGC,2.44
7,AUCGCAA,-0.388
8,UAAUGGA,1.64
9,GUGUGGA,2.7
10,GCGUGAG,1.01
11,GUGGGAU,3.57
12,CCUUGUC,-0.89
13,GGGGUAC,2.82
14,GGUUUGU,0.811
15,GAUGAAC,0.385
16,GGGGGCA,2.33
17,GUCCGUA,-0.471
18,CGAGGGG,3.29
19,GUGGGGC,3.47
20,AUGCUCA,-0.766
21,CCUACAG,-0.752
22,CCUCCAA,-0.857
23,UGAGCAU,-0.0634
24,CGCUGGA,-0.027

row,Sequence,RNAcompete 7-mer binding Z-score
1,GCAGGAA,2.07
2,AGUGGUA,1.92
3,GAAGGCA,2.46
4,GGGUAGA,3.84
5,AGACAGG,1.72
6,CGUGGGA,2.39
7,CCGUCGC,-0.752
8,GGGUGGU,4.19
9,AAGGGCA,3.44
10,GUCCACU,-0.653
11,GUAGGGA,4.26
12,UACUCUC,-0.734
13,UGGAGGG,4.26
14,GGGAAUA,3.15
15,AUAGGGU,4.33
16,UGGGGUG,4.14
17,AUGGGAU,3.25
18,GUGGUAU,1.08
19,GAUAUGC,-0.078
20,CUAAUGC,-0.795
21,AGUGGAU,2.33
22,UAAGGGU,3.54
23,UGGAGAG,2.12
24,CGGUGUA,0.873

row,Sequence,RNAcompete 7-mer binding Z-score
1,GCAGGAU,1.22
2,GGGGAAG,3.91
3,CUGGUGG,1.22
4,AGGUAGG,3.72
5,AGGGGGC,1.4
6,CGUGAGG,1.73
7,GCGUGGA,2.22
8,CUGACGG,0.243
9,GUAUGGA,2.44
10,CUAACCC,-0.766
11,UCUCCCA,-0.697
12,AUGGAAC,2.02
13,AGAUGCU,-0.777
14,CAGUCUU,-0.857
15,GAGAAGA,1.04
16,CAAAGGU,1.62
17,UCAGAGU,0.0786
18,GGGAGUA,2.34
19,GGGAAGA,3.65
20,UGCGCUU,-0.744
21,CGGCUGA,-0.0306
22,CUUUCGC,-0.967
23,AAGGGCG,3.12
24,UAAAGGA,1.64

row,Sequence,RNAcompete 7-mer binding Z-score
1,GAUCGUU,-0.464
2,CAUAGGA,0.756
3,AGAUAAG,0.989
4,UGGGUGU,2.62
5,UAGGAAA,1.6
6,GUACCCC,-0.242
7,ACUUUGG,-0.351
8,GAUGGGG,4
9,CGGGGAA,2.76
10,CGGGUUU,1.01
11,GGGGUAA,3.5
12,GUAGGAC,1.86
13,CGGUAGA,1.01
14,CGAUCUG,-0.795
15,AAAGGGG,4.22
16,UGGGGUU,2.78
17,AAAACGU,-0.0197
18,CAAUGGG,3.4
19,GAGUCCU,-0.453
20,AGGCCUG,-0.632
21,GCGGUGU,0.96
22,AGAGAGG,1.58
23,CUUCUGC,-0.959
24,UCGGGAA,1.4

row,Sequence,RNAcompete 7-mer binding Z-score
1,ACAUCAG,-0.191
2,GUAAAAG,0.767
3,AAGGUGA,3.62
4,AGGCCUC,-0.828
5,GCCACUU,-0.992
6,GAAAGGU,4.42
7,UCCUUAA,-0.715
8,GUGGUAG,2.26
9,UGGGAUU,1.63
10,GGUAGAG,3.68
11,GGGAUAC,2.71
12,UAGGGCA,2.23
13,CGCGUGG,1.41
14,AUUCCGG,-0.559
15,CCCACCC,-0.337
16,CAGGGGU,2.91
17,GGCCGCC,-0.683
18,ACAGGGC,2.36
